Hits are enriched below; roughly 2.8% of the tested compounds scored in any of these assays.
PvdQ acylase – P. aeruginosa PvdQ acylase inhibition; purified PvdQ acylase, fluorescence plate reader; inhibition, % at 10 µM; hit rate 0.063% among 340,000; in the data active = inhibition above about 30%, passing the limit was not always enough;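 also: 0% = vehicle neutral wells and 100% = reference inhibitor wells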
FGF22 binding – shifts melting point of recombinant human FGF22; Q9HCT0; recombinant FGF22 thermal shift, SYPRO orange fluorescence; percent of sucrose octasulfate shift, DMSO zero; activity (Tm shift, normalised), % at 9.99 µM; hit rate 1.5% among 340,000;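 active = mean Tm shift, scaled 0 neutral to 100 positive control, at about 1.3% or above, every replicate too, limit read from the data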
Target sequence (Q9HCT0 whole entry, looked up): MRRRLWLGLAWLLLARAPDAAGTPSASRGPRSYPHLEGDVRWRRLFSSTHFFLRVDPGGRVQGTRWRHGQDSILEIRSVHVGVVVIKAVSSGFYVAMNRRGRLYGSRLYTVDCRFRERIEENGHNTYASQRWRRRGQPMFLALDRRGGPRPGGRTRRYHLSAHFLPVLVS
dFosB act – mouse delta FosB homodimer activation; purified delta FosB, TAMRA-CDK5 oligo fluorescence polarization; percent of positive-control signal above neutral wells; activation, % at 25 µM; hit rate 0.99% among 340,000; AID 493131;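 active = mean activation above about 17%, with every replicate also reaching it, limit read from the data, passing the limit was not always enough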
Target sequence (P13346 whole entry, looked up): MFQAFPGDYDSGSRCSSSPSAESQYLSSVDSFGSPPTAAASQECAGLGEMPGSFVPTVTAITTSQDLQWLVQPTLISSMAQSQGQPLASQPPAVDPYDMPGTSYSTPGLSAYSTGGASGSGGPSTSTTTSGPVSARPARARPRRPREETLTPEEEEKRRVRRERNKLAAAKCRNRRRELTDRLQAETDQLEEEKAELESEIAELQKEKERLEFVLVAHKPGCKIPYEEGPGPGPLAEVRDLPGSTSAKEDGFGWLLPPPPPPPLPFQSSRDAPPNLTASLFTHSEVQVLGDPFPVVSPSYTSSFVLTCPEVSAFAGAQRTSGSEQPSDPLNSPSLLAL
CDK5 inh – CDK5/p35 (human) kinase inhibition; Q00535+Q15078; Recombinant CDK5/p35, ADP-Glo luminescence, 60 min; inhibition, % at 10 µM; hit rate 0.01% among 330,000; AID 488839;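 active = highest replicate inhibition of at least 50% and at least 75% of replicates reaching 50%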;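 also: plate controls were DMSO neutral control for no effect and GW8510 at 10 µM for full effect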
PglD DTNB – inhibitors of Campylobacter jejuni PglD acetyltransferase. AID 602405. purified PglD enzyme, DTNB colorimetric CoA detection. inhibition, % at 12.5 µM. hit rate 0.098% among 360,000; in the data active = inhibition above about 16%, passing the limit was not always enough
SIRT5 block – inhibitors of human sirtuin-5 desuccinylase | Q9NXA8 | Purified SirT5, succinyl-peptide AMC, trypsin-coupled fluorescence | inhibition, % at 15 µM | hit rate 1.1% among 330,000 | AID 652115; in the data active = inhibition above about 15%
Active calls of the source: *.

`O=c1[nH][nH]c2c(N=Cc3ccccc3O)ccc(F)c12` gave PvdQ acylase -9.5, dFosB act -26.9, CDK5 inh -2.1, PglD DTNB 2.1 and SIRT5 block 29.4*.
For COC(=O)[C@]1(Cc2ccccc2)N[C@H](CN(C)C(=O)COc2ccccc2)[C@@H]2C(=O)N(C)C(=O)[C@@H]21 the results were PvdQ acylase -17.1, FGF22 binding 43.0*, dFosB act -7.3, CDK5 inh -0.4 and PglD DTNB -2.8.
For O=C(Nc1ccc(F)cc1)c1ccc(CSc2ccccc2)o1 the results were PvdQ acylase -17.1, FGF22 binding 0.2, dFosB act -16.3 and CDK5 inh -4.2.
`Fc1ccc(NC(=S)NCCN2CCOCC2)cc1` gave PvdQ acylase -9.4, FGF22 binding 0.5, dFosB act -7.2, CDK5 inh 0.4 and SIRT5 block -2.3.
`Cc1ccc(S(=O)(=O)N(C)C[C@H]2Oc3cc(C#Cc4ccncc4)ccc3S(=O)(=O)N([C@H](C)CO)C[C@H]2C)cc1` gave FGF22 binding -0.5, PglD DTNB 1.0 and SIRT5 block 14.9.
Cc1ccc(C=NNc2nc3c([nH]2)c(=O)n(C)c(=O)n3C)cc1 was read as PvdQ acylase 7.7, FGF22 binding 43.9*, dFosB act 4.5, CDK5 inh 0.4 and PglD DTNB 0.2.
COc1ccc(S(=O)(=O)N(C)C[C@H]2OCCCC[C@H](C)Oc3ccc(NS(=O)(=O)c4ccc(Cl)cc4)cc3C(=O)N([C@H](C)CO)C[C@H]2C)cc1 was read as FGF22 binding -0.7 and SIRT5 block 22.1*.
NS(=O)(=O)c1ccc(CCNC(=O)C2CCCCC2)cc1 was read as PvdQ acylase -3.6, dFosB act 0.2, CDK5 inh -2.8 and PglD DTNB -14.5.
For C[C@H](CO)N1C[C@H](C)[C@H](CN(C)Cc2ccncc2)Oc2ccc(NC(=O)NC3CCCCC3)cc2C1=O the results were FGF22 binding 0.1, PglD DTNB 1.6 and SIRT5 block -3.1.
CN1CCN(c2ccc(NC(=S)NC(=O)c3cccc4c(Cl)cccc34)cc2)CC1 was read as PvdQ acylase -3.7, FGF22 binding 0.1, dFosB act 49.1*, CDK5 inh 0.0, PglD DTNB -3.5 and SIRT5 block -0.8.
`COCC(=O)N(C)C[C@H]1N[C@@](Cc2ccccc2)(C(=O)OC)[C@H]2C(=O)N(C)C(=O)[C@@H]12` gave PvdQ acylase -7.2, FGF22 binding -0.1, dFosB act -4.1, CDK5 inh -0.3, PglD DTNB 1.0 and SIRT5 block -2.7.
Screening O=C(NC[C@@H]1CC[C@@H]2[C@@H](CN2Cc2cccc(Cl)c2)O1)C1CC1 returned SIRT5 block 0.2.
C=CC(=O)Nc1cccc(Nc2nc(N[C@H]3CC[C@H](N(C)C)CC3)nc3c2ncn3C(C)C)c1 was read as PvdQ acylase 3.0, dFosB act 22.0*, CDK5 inh 83.2* and PglD DTNB 0.6.
Screening Cc1ccc(-c2nc(Nc3ccc(O)cc3)c3ccccc3n2)cc1 returned PvdQ acylase -6.1, FGF22 binding -0.1, dFosB act 0.1, CDK5 inh 0.1, PglD DTNB 6.9 and SIRT5 block -0.4.
For CCOc1cc(/C=N/NC(=O)c2cccnc2)cc(Br)c1OCC(N)=O the results were PvdQ acylase -1.1, FGF22 binding 43.7*, dFosB act -13.1, CDK5 inh -2.2 and SIRT5 block -2.9.
`COc1cccc2sc(Nc3nc4ccc(NC(C)=O)cc4s3)nc12` gave PvdQ acylase -10.1, FGF22 binding -0.1, dFosB act 34.7*, CDK5 inh 0.3 and SIRT5 block -2.3.
For O=C(NC1CC1)c1sc2cc(Cl)ccc2c1Cl the results were PvdQ acylase -4.1, FGF22 binding 0.2, dFosB act -9.9, CDK5 inh -2.5, PglD DTNB 1.7 and SIRT5 block -0.9.
Screening Cc1ccc(Cl)cc1N1CCN(C(=O)c2ccc3nc[nH]c3c2)CC1 returned PvdQ acylase -12.0, FGF22 binding 0.1, dFosB act -5.8, CDK5 inh 0.2 and SIRT5 block 0.5.
Screening COc1ccc(C(=O)NNC(=O)CSc2nnc3ccccn23)cc1OC returned PvdQ acylase -9.4, FGF22 binding 0.2, dFosB act -3.0, CDK5 inh -0.6, PglD DTNB 2.1 and SIRT5 block -1.8.
`COc1ccc(NC(=O)N(C)C[C@@H]2Oc3cc(C#CCC(C)C)ccc3S(=O)(=O)N([C@@H](C)CO)C[C@@H]2C)cc1` gave FGF22 binding -0.1, PglD DTNB 9.6 and SIRT5 block 29.2*.
For COc1ccc(NC(=O)N(C)C[C@H]2Oc3ccc(NS(=O)(=O)c4ccc(F)cc4)cc3CC(=O)N([C@H](C)CO)C[C@H]2C)cc1 the results were FGF22 binding -0.4 and SIRT5 block -1.6.
For O=C(CSc1nnnn1-c1ccccc1)Nc1ccccc1 the results were PvdQ acylase 1.9, dFosB act -4.2, CDK5 inh 0.3, PglD DTNB 2.0 and SIRT5 block -1.0.
N#Cc1c(-c2ccccc2)nc(SCC(=O)Nc2ccccc2)[nH]c1=O was read as PvdQ acylase -1.7, dFosB act -13.8, CDK5 inh 0.7 and PglD DTNB 4.1.
`Cc1ccc(C(=O)O)cc1NC(=S)NC(=O)c1ccc(-c2ccccc2)cc1` gave PvdQ acylase -6.5, FGF22 binding 43.0*, dFosB act -19.7, CDK5 inh -0.6, PglD DTNB 0.1 and SIRT5 block 1.3.
`C/C=C/c1ccc([C@@H]2[C@@H](CO)N(C(C)=O)[C@@H]2CNC(=O)c2ccccc2)cc1` gave FGF22 binding -0.2, PglD DTNB -6.1 and SIRT5 block 0.8.
For CCCCN1CC(=O)N2[C@H](c3ccc(OC)cc3)[C@@H]3C(=O)N(CC)C(=O)[C@@H]3[C@]2(Cc2ccccc2)C1=O the results were PvdQ acylase 4.2, FGF22 binding 0.1, dFosB act 2.9, CDK5 inh 1.7, PglD DTNB -8.1 and SIRT5 block 27.1*.
Screening O=C(CCl)N=c1sccn1Cc1ccc(Cl)cc1Cl returned PvdQ acylase -11.3, FGF22 binding 44.0*, dFosB act 1.3, CDK5 inh 1.2 and SIRT5 block -6.3.
`N#CC1(Nc2cccc(Cl)c2)CCCC1` gave PvdQ acylase 23.3, FGF22 binding 43.0*, dFosB act 0.7, CDK5 inh -0.3 and PglD DTNB -2.4.

Screening results: PubChem BioAssay, Broad Institute
